Shown are actives, neighbours in structure and some others; about 4% of the full set was active somewhere.
TROY NFkB inh: blocks TROY-dependent signaling in reporter cells | AID 1347056 | 360,000 tested, 0.98% active | Q293 LMP1-TROYcd NF-kB luciferase reporter, 4 h | inhibition, % at 10 µM;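 active means compounds whose plate-normalised and pattern-corrected inhibition of the luciferase reporter signal at the single screening dose is 50% or more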
LMP1 NFkB inh: inhibitors of Epstein-Barr LMP1-induced NF-kappaB reporter; LMP1-induced NF-kappaB luciferase reporter cells, luminescence; inhibition, % at 12.5 µM; 350,000 tested, 0.69% active; in the data active means inhibition above about 41%;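 further: 0% = neutral control wells and 100% = reference inhibitor control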
HIF-2a block: inhibitors of HIF-2a; 360,000 tested, 0.72% active; AID 624352; 786-0 RCC cells HIF-2a reporter, luciferase luminescence, overnight; inhibition, % at 18.8 µM;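 active means inhibition of the luminescence signal of 40% or more relative to plate controls, in a single-dose primary screen at 18.75 µM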
Peg3 prom inh: reduces Peg3 promoter-driven luciferase expression in HeLa. inhibition, % at 20 µM. 360,000 tested, 1.7% active. HeLa PEG-Prom luciferase reporter, luminescence, overnight;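 active means inhibition of at least 50% at 20 µM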
TRPM1 prom inh: MITF TRPM1 promoter inhibition in SK-MEL-5 cells; SK-MEL-5 TRPM1 promoter luciferase, 24 h; 330,000 tested, 0.83% active; inhibition, % at 12.5 µM; AID 488899;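 active means mean inhibition across replicates of 60% or more, whatever share of single replicates reaches that level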
TWEAK Fn14 block: TWEAK-Fn14 signaling inhibition; TWEAK-stimulated Fn14 reporter cells, luciferase luminescence, 8 h; inhibition, % at 10 µM; 360,000 tested, 2% active; in the data active means inhibition above about 50%
Mdm2-MdmX confirm: confirmation of inhibitors of human Mdm2/MdmX interaction, set 2. shares compounds with HIF-2a block. SaOS-2 split-luciferase Mdm2/MdmX complementation, luminescence. inhibition, % at 8 µM. 740 tested, 99% active. AID 504601;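 active means mean inhibition of the luminescence signal across two replicates at or above 26 percent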
Target sequence (O15151 whole entry, looked up): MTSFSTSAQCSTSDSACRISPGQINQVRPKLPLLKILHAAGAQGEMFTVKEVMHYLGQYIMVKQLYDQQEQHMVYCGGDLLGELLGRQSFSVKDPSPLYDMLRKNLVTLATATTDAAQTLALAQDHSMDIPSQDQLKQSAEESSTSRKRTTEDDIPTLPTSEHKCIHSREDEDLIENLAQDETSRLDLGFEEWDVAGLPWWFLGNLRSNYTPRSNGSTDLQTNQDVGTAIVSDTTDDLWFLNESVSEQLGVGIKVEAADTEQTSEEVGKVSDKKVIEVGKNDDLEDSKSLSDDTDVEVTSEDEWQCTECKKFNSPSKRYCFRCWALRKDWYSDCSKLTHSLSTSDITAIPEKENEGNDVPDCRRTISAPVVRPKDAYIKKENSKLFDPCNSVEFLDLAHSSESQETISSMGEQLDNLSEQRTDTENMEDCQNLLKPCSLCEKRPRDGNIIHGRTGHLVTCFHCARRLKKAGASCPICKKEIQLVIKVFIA
Target sequence (Q00987 whole entry, looked up): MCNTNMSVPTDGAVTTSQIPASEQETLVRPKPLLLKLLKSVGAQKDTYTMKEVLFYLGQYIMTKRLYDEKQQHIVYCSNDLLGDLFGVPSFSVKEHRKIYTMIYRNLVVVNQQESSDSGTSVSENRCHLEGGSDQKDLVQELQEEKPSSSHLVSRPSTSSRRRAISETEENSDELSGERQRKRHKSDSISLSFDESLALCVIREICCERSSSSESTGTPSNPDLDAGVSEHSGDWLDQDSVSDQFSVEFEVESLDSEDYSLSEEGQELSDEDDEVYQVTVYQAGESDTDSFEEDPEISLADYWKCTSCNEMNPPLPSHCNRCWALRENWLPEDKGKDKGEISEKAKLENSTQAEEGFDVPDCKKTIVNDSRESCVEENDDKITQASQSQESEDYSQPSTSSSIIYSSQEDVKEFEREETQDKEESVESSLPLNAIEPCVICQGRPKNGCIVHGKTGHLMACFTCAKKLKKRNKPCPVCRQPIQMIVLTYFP
HIF-2a conf: HIF-2a inhibition, single concentration confirmation. shares compounds with HIF-2a block. 786-0 RCC cells, HIF-2a luciferase reporter luminescence, overnight. inhibition, % at 18.8 µM. 1,800 tested, 56% active. AID 651580;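 active means mean inhibition across four replicates of at least 40 percent at the single tested concentration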
HIF-1a cs: inhibits HIF-1a reporter, a counter-screen for HIF-2a inhibitors; shares compounds with HIF-2a block; 1,800 tested, 72% active; AID 651589; MiaPaCa-2 HIF-1a luciferase reporter, desferoxamine, overnight; inhibition, % at 18.8 µM;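 active means mean inhibition of the reporter signal across four replicates at the single tested dose of 50% or more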
* hit, by the source's call; ? = inconclusive; / = no result shown.

SMILES	TROY NFkB inh	LMP1 NFkB inh	HIF-2a block	Peg3 prom inh	TRPM1 prom inh	TWEAK Fn14 block	Mdm2-MdmX confirm	HIF-2a conf	HIF-1a cs
Cc1cc(OCC(=O)NCC(c2ccc(F)cc2)N2CCOCC2)ccc1Cl (stereo not drawn)	-14.6	-7.7	11.8	-1.1	13.2	-2.1	/	/	/
COc1ccc(OC)c2sc(NC(=O)CCS(=O)(=O)c3ccccc3)nc12	-9.1	7.1	90.1*	43.9	/	19.8	/	-31.0	56.5*
C=C1[C@@H](O)[C@H](CC(C)C)N(Cc2ccccc2Br)S1(=O)=O	17.7	-14.8	72.2*	97.1*	12.5	79.4*	/	42.1*	101.4*
COc1ccc(CS(=O)(=O)/C(Cl)=C(/Cl)C(=O)Nc2ccc(OC)nc2)cc1	80.1*	90.8*	93.4*	103.6*	94.0*	99.5*	103.5*	/	/
CCOc1cc(/C=N/NC(=O)c2nnn(-c3nonc3N)c2C)ccc1OCc1ccc(C)cc1	-29.6	-55.7	12.7	4.0	/	-47.2	/	/	/
C=CS(=O)(=O)c1ccc(Oc2ccc(S(=O)(=O)C=C)cc2)cc1	63.2*	?	90.2*	106.9*	89.3*	102.0*	/	89.8*	106.4*
COc1ccccc1-c1cc(SC)c(C#N)c(=O)o1	47.0	7.0	41.9*	82.0*	14.7	43.6	/	33.2	-8.6
CCN(CC)CCNC(=O)C(Cl)=C1C(Cl)=C(Cl)C(Cl)=C1Cl	8.5	-68.0	66.6*	97.4*	13.2	28.3	/	31.1	60.6*
O=C(CN1C(=O)c2ccccc2S1(=O)=O)c1ccc(F)cc1	73.4*	69.4*	57.4*	57.5*	39.4	90.8*	/	64.1*	59.3*
O=C(c1cc(COc2c(F)cccc2F)on1)N1CC[C@@H]2CCCC[C@H]2C1	-64.3	-8.3	-206.9	-155.4	/	-40.6	/	/	/
O=C1N=c2ccccc2=C1c1sc(=S)n(-c2ccc(O)cc2)c1O	28.9	4.1	20.1	19.9	19.5	21.2	/	/	/
CN1CCN(S(=O)(=O)c2ccc3c(c2)NC(=O)C2CCCN32)CC1 (stereo not drawn)	-3.8	-8.4	5.0	11.3	9.4	-8.3	/	/	/
CCN(CC)C(=O)C1=C(C)N(CCCN2CCCC2=O)C(=O)C(CC(=O)NCCCN(C)C)C1 (stereo not drawn)	-7.5	1.7	-0.3	-5.6	/	6.4	/	/	/
OCC1OC(n2ccc3c2ncn2ncnc32)C(O)C1O (stereo not drawn)	-21.7	13.1	54.0*	35.4	/	-5.2	/	37.1	54.1*
CCN1C(=NCCCCO)N[C@@H](c2cccc(F)c2)C(C(=O)OC)=C1C	-9.5	7.1	18.6	-8.9	1.9	4.3	/	/	/
O=C(CCl)Nc1cc(SCC(O)CO)cc([N+](=O)[O-])c1 (stereo not drawn)	-3.8	25.4	86.0*	105.7*	88.6*	10.1	/	87.7*	106.9*
COC(=O)c1ccccc1NC(=O)CSc1nc(Nc2ccccc2)nc(N2CCOCC2)n1	1.2	-5.6	40.6*	23.4	-50.6	13.5	/	28.4	70.2*
C/C(CC(=O)Nc1ccccn1)=N\NC(=O)C(=O)Nc1cccc(C)c1	-1.7	1.9	-2.6	1.3	-6.0	5.7	/	/	/
O=C(Nc1ccc2c(c1)OCCO2)c1ccc(Cl)c([N+](=O)[O-])c1	-28.1	-2.8	-159.9	-297.2	-68.7	-12.9	/	/	/
N#Cc1ccc(/C=C/C(=O)c2ccccc2)cc1	17.1	3.3	86.9*	97.9*	5.6	15.5	/	-62.9	64.8*
Oc1cc(-c2ccc(N3CCCCC3)nc2)cc2cccnc12	-52.5	-49.4	-82.5	-122.7	-12.1	-55.5	98.7*	/	/
CC(C)=NOc1cc(NC(=O)CCl)cc([N+](=O)[O-])c1	-15.9	-4.4	43.9*	110.3*	87.2*	22.9	103.2*	66.3*	106.5*
c1ccc(-c2c(-c3ccccc3)n(Cc3ccco3)c3ncnc(NCCCn4ccnc4)c23)cc1	-5.4	0.1	49.3*	37.3	6.2	-2.6	/	34.0	100.9*
O=C(CN1C(=O)c2ccccc2S1(=O)=O)c1ccc(OC(F)F)cc1	82.3*	82.0*	52.0*	56.1*	65.2*	97.6*	/	75.0*	64.1*
CC1CCCC(C)N1C(=O)COC(=O)c1cccnc1Cl (stereo not drawn)	-18.9	2.1	4.9	4.2	1.2	-3.4	/	/	/
SMILES	TROY NFkB inh	LMP1 NFkB inh	HIF-2a block	Peg3 prom inh	TRPM1 prom inh	TWEAK Fn14 block	Mdm2-MdmX confirm	HIF-2a conf	HIF-1a cs
CCN(CC(=O)NCc1ccc(Cl)cc1)C(=O)c1ccc(C#N)cc1	3.5	-0.8	18.0	0.0	1.7	-0.3	/	/	/
CN(C)c1ccc(/C=C/c2nnnn2-c2ccccc2)cc1	-62.6	-45.1	-240.3	-327.6	-26.6	-24.4	/	/	/
O=C(Nc1ccc(N2CCN(C(=O)c3ccccc3)CC2)cc1)c1ccc([N+](=O)[O-])o1	8.9	-18.5	90.2*	102.6*	91.1*	3.4	/	87.9*	105.1*
O=C(NCCc1ccccn1)c1ccc(OC2CCN(Cc3ccccn3)CC2)cc1	49.5	-9.2	-34.6	-11.0	5.0	29.1	/	/	/
COc1ccc(-c2cc3nc(-c4ccccc4)cc(N4CCCC(O)C4)n3n2)cc1 (stereo not drawn)	11.9	61.5*	42.7*	46.2	-14.3	38.3	/	-10.9	90.3*
O=C1C(C2=NC(C(=O)O)C3C(=O)N(c4ccc(Cl)cc4)C(=O)C23)=C(O)c2ccccc21 (stereo not drawn)	4.0	1.5	1.0	-0.2	-0.7	-1.3	/	/	/
CC(C)=CCc1c(O)cc2c(c1O)C(=O)CC(c1ccccc1)O2 (stereo not drawn)	9.5	5.9	14.5	33.8	23.0	46.9	/	/	/
O=c1[nH]c2ccc(Br)cc2c(=O)o1	0.8	-4.7	44.3*	9.1	/	7.8	/	44.6*	7.9
OC1CNc2c(ccc3ccccc23)C1 (stereo not drawn)	2.7	-3.6	-8.9	-8.8	-1.1	-1.3	/	/	/
Cc1coc2cc3oc(=O)c(CC(=O)N[C@@H](CC(C)C)C(=O)O)c(C)c3cc12	2.9	5.3	46.3*	3.6	-9.4	1.6	/	-2.4	-2.6
Cc1cccc(CC(=O)NCC(=O)NCc2cc(=O)n(C)c(=O)n2C)c1	2.9	-1.9	5.9	-10.7	-6.9	7.2	/	/	/
Cc1cc(C)cc(N(CC(=O)NCC2CCCO2)C(=O)CCC(=O)Nc2nccs2)c1 (stereo not drawn)	-9.2	-7.3	-0.6	0.2	0.6	6.6	/	/	/
c1ccc2c(C[C@@H]3CNCCN3CCCCC3CCCCC3)cccc2c1	-3.4	4.8	10.1	33.5	8.5	4.7	/	/	/

Source: PubChem
